The source of these data is PubChem BioAssay (Tox21).

SMILES strings stand for the structures. Results filed as inconclusive are left out. The source made the active and inactive calls. The call rests on the fitted dose curve; in most records, active means well fitted activation curve with a large enough effect in the repeat runs; inconclusive means weak or mixed curves; inactive means flat fitted curve, though single readings scatter.
On the % scale 0 is the no-effect control and ±100 the full control effect.

This experiment can be described thus: Caspase-3/7 induction in HepG2 cells by small molecules, qHTS assay (AID 1346978). Further: nearly all actives have a fitted effect of over 15% in size. The conditions noted are these: HepG2 caspase-3/7 activation, Caspase-Glo luminescence, 17 h; series mostly up to 92.4 µM; caspase activation: at the top concentration. The text has this: National Center for Advancing Translational Sciences [NCATS] NIH Chemical Genomics Center [NCGC] U.S. Environmental Protection Agency [EPA] National Institutes of Environmental Health Sciences [NIEHS] National Toxicology Program [NTP] Assay overview: Apoptosis is a process of programmed cell death and plays a central role in the development of multicellular organisms. It is a highly regulated process and induces cell death by activating caspases, which are the members of cysteine aspartic acid-specific protease (caspase) family. Caspases involved in apoptosis are classified by their mechanism of action as initiator caspases (caspase-2, -8, -9 and -10) and executioner caspases (caspase-3, -6, and -7). Inhibition of apoptosis results in number of cancers, autoimmune diseases, inflammatory diseases and viral infection. To identify small molecule compounds that induce apoptosis, a homogeneous, luminescent Caspase-Glo 3/7 assay was used. Wild type HepG2 cells were used to screen Tox21 libraries for identifying caspase-3/7 activity inducers.
Assay Protocol Summary: HepG2 cells were dispensed at 2,000 per well in 5uL of culture medium into white solid bottom 1536-well plates (Corning Life Sciences, Corning, NY) using a Multidrop Combi (Thermo Scientific, Waltham, MA) dispenser. The assay plates were incubated at 37 C and 5% CO2 for 5hr, and then 23nL of compounds dissolved in DMSO and positive control were transferred using a Pintool station (Wako, San Diego, CA). The assay plates were incubated at 37C and 5% CO2 for 17hr. For caspase-3/7 activity read, 4uL of Caspase-Glo 3/7 reagent (Promega Corporation, Madison, WI) was added to each well of the assay plates using Flying Reagent Dispenser (FRD, Aurora Discovery, San Diego, CA) and incubated the assay plates at room temperature for 30min. The luminescence signal was quantified using a ViewLux plate reader (Perkin Elmer, Shelton, CT).
In the case of `CCCCCCCCNC`, the “caspase activation” value was 1.98% (inactive).

As to `CCC(=O)O[C@@H]1C[C@H]2CC[C@]1(C)C2(C)C`, the “caspase activation” value is 0.75% (inactive).

Consider `O=C1CCCN1CCO`, for which the “caspase activation” value was -0.0776% (inactive).

With `CC/C=C/CCO`, the “caspase activation” value was -0.108% (inactive).

With `O=Cc1ccc([N+](=O)[O-])cc1`, the “caspase activation” value was 1.2% (inactive).

As for `CCCN(C1CCN(C(=O)C2CCNCC2)CC1)[C@@H]1CCc2ccc(OC)cc2C1`, the “caspase activation” value was 0.305% (inactive).

As to `O=C(O)COCC(=O)O`, the “caspase activation” value was -1.72% (inactive).

As to `CCCC1CCCC(=O)O1` (stereo not given), the “caspase activation” value is -0.906% (inactive).

Take `CC(=O)Nc1ccccc1O`: the “caspase activation” value was 1.33% (inactive).

In the case of `CCCCCCCCCC(C)C=O` (stereo not given), the “caspase activation” value is -1.82% (inactive).

As to `CCC(CC)C(=O)O`, the “caspase activation” value is -0.238% (inactive).

Take `COC(=O)c1cc(Cl)ccc1[N+](=O)[O-]`: the “caspase activation” value was 0.313% (inactive).

Consider `O=C(O)c1ccccc1[N+](=O)[O-]`, for which the “caspase activation” value was -1.19% (inactive).

Take `O=S(=O)(O)c1cc(Cl)c(Cl)cc1Cl`: the “caspase activation” value was -1.07% (inactive).

As for `Clc1cccc(C(c2ccc3nc[nH]c3c2)n2ccnc2)c1` (stereo not given), the “caspase activation” value is -1.85% [at 42.5 µM] (inactive).

On to `Cc1c(-c2cccnc2)c2ccccc2n1CCCCC(=O)O`, for which the “caspase activation” value was 11.1% (inactive).

Regarding `Cc1ccc2c(Cl)cc(Cl)c(O)c2n1`, the “caspase activation” value is 0.841% [at 42.5 µM] (inactive).

`O=C(c1ccco1)N1CCNCC1`: the “caspase activation” value was 2.05% [at 42.5 µM] (inactive).

Regarding `CC(=O)c1cccnc1`, the “caspase activation” value was 0.433% (inactive).

`CCCCC(CC)COCCC#N` (stereo not given): the “caspase activation” value is -0.392% (inactive).

Take `CCCCCCCCOCCCN`: the “caspase activation” value was -2.4% (inactive).

On to `CCCCCCCCCCCCCCCCN`, for which the “caspase activation” value is -1.78% [at 42.5 µM] (inactive).

Turning to `CC(C)(C)N`, the “caspase activation” value was 0.359% (inactive).

For `CC(C)CC(C)(C)C`, the “caspase activation” value was 3.27% (inactive).

Turning to `O=C(Cl)c1cc(Cl)cc(Cl)c1`, the “caspase activation” value is -2.61% (inactive).

In the case of `CCC[Si](OC)(OC)OC`, the “caspase activation” value is 0.0697% (inactive).

As for `Nc1ccc(-c2ccc(F)cc2)cc1`, the “caspase activation” value is -7.41% (inactive).

Regarding `CCCOC(C)=O`, the “caspase activation” value is -1.04% (inactive).

Take `C[C@H](N)C(=O)N[C@@H](C)C(=O)NC1[C@H]2CN(c3nc4c(cc3F)c(=O)c(C(=O)O)cn4-c3ccc(F)cc3F)C[C@@H]12` (stereo not given in full): the “caspase activation” value is -0.45% [at 42.5 µM] (inactive).

In the case of `Cc1ccccc1CCO`, the “caspase activation” value is 0.392% (inactive).

Take `N#CCCCC(C#N)CCC#N` (stereo not given): the “caspase activation” value was -0.808% (inactive).

For `CCCCCCC/C=C/C=O`, the “caspase activation” value was -2.54% (inactive).

Take `Cc1ccc(NC=O)c(C)c1`: the “caspase activation” value was 0.142% (inactive).

Turning to `CO[C@@H]1[C@@H](O[C@@H]2O[C@H](C)[C@@H](O[C@H]3C[C@@](C)(O)[C@@H](O)[C@H](C)O3)[C@H](N(C)C)[C@H]2O)[C@@H](CC=O)C[C@@H](C)[C@@H](O[C@@H]2CC[C@H](N(C)C)[C@@H](C)O2)/C=C/C=C/C[C@@H](C)OC(=O)C[C@H]1OC(C)=O`, the “caspase activation” value was 1.91% [at 42.5 µM] (inactive).

Turning to `NCCOCCOCCN`, the “caspase activation” value is 0.227% (inactive).

For the molecule `O=C1OC(=O)C2CC=CCC12` (stereo not given), the “caspase activation” value is 0.694% (inactive).

Consider `FC(F)(Cl)C(F)(Cl)Cl`, for which the “caspase activation” value is 0.169% (inactive).

For `COC(=O)C(C)(C)C`, the “caspase activation” value was 0.167% (inactive).

As to `CC[C@H](NC(C)C)[C@H](O)c1ccc(O)c2[nH]c(=O)ccc12`, the “caspase activation” value was -2.14% [at 42.5 µM] (inactive).

Regarding `CCC1=C(C)CN(C(=O)NCCc2ccc(S(=O)(=O)NC(=O)NC3CCC(C)CC3)cc2)C1=O` (stereo not given), the “caspase activation” value was 1.08% [at 42.5 µM] (inactive).
